# Only some compounds are listed: those with a hit (about 5.7% of all), similar ones and a draw of the others.
# ATXN2 expr inh: ATXN2 expression inhibition; HEK-293 ATXN2-luciferase reporter, luminescence, 24 h; Potency, µM (top dose mostly 57 µM), most hits filed as inhibitors; 360,000 compounds, 0.72% hits; AID 1745845; also: nearly all actives have a fitted effect of over 55% in size
#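 qHTS (up to 57 uM final) was run with 24 h compound exposure of reporter cells at 37 °C. Each well was multiplexed: SteadyGlo luminescence measured ATXN2-luciferase expression after a fluorogenic Gly-Phe-AFC viability readout (25 uM final).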
# IL1B secr inh: inhibitors of inflammasome signaling (IL-1 beta secretion); THP-1 LPS/ATP IL-1B secretion, AlphaLISA, 16 h; stronger effect = lower value; activity change, % at 57.5 µM; 360,000 compounds, 4.7% hits; AID 743279; in the data active = activity change below about -50%; inconclusive = mostly about -30% to -49%
#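 THP-1 cells pretreated 1 hr with compounds (up to 57.5 uM final), then stimulated with LPS (250 ng/mL final) plus ATP (1.25 mM final); secreted IL-1B measured by AlphaLISA after 16 hr, decreased signal indicating inhibition.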
# HepG2 viability: HepG2 cytotoxicity, counter-screen for TGF-b inhibitors; HepG2 CAGA-GFP viability, ATP luminescence, 18 h; Potency, µM (highest dose often 46.1 µM), hits mostly cytotoxic; 410,000 compounds, 0.76% hits
#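 HepG2 CAGA-GFP cells (1000/well, DMEM with 1% FBS) received compound, then TGF-beta at 500 pg/mL final, and were incubated 18 hours at 37 degrees C. Viability was read by CellTiter-Glo luminescence. Media-only wells were set as complete cell-killing and DMSO as no toxicity.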
# ATXN viability: reduces viability in counter-screen for ATXN expression inhibitors | S2 cells (HEK-293 line with an ATXN2-luciferase reporter) viability, CellTiter-Fluor protease fluorescence, 24 h | Potency, µM (highest dose often 56.7 µM), actives largely listed as cytotoxic | 400,000 compounds, 0.49% hits | AID 651635; also: nearly all actives have a fitted effect of over 40% in size
# TGFb SMAD3 inh: blocks TGF-b signaling. HepG2 CAGA-GFP TGF-b/SMAD3 reporter, GFP fluorescence, 18 h; TGF-beta stimulated, 500 pg/mL final. Potency, µM (top dose mostly 46.1 µM), actives largely listed as inhibitors. 410,000 compounds, 1.2% hits. AID 588855; also: nearly all actives have a fitted effect of over 65% in size
#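 HEPG2 CAGA-GFP, 1000 cells/well; 2 h settle, 37 C; cpd via pin tool; TGF-b 500 pg/mL final; 18 h, 37 C; GFP imaging ex488/em500-530; %Activity normalised to -TGF-b and +DMSO controls; CRC fit, curve class.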
# Numbers stand for hits; i = inactive; ? = inconclusive; nt = not tested or not shown; ! = repeats disagree; [ ] = dose if it differs, or a comment. Unless noted, calls follow the shape of the dose curve; as a rule, active = well fitted curve in the direction sought with a large enough effect; inconclusive = small, poorly fitted or top-dose-only effect, or another doubt; inactive = no such curve, though single readings can be large; an effect the other way counts as inactive or inconclusive.
SMILES,ATXN2 expr inh,IL1B secr inh,HepG2 viability,ATXN viability,TGFb SMAD3 inh
Oc1c(C(c2ccccc2Cl)N2CCC(O)CC2)sc2nc(-c3ccco3)nn12 (centres undefined),i,nt,i,i,i
COc1ccc(Cl)cc1NC(=O)CN(C)C(=O)CN1C(=O)NC(C)(c2ccc3ccccc3c2)C1=O (centres undefined),i,-53,i,i,?
CC1CCN(c2ccc(C(=O)Nc3ccc4c(c3)OCO4)cc2[N+](=O)[O-])CC1,i,-141,i,i,i
COc1ccc(-c2oc3c(c2C#CC(C)(C)O)C(OC)CCC3)cc1 (centres undefined),i,-59,nt,?,nt
Cc1cc(Cl)ccc1OC(C)C(=O)N1CCCN(C(=O)C(C)Oc2ccc(Cl)cc2C)CC1 (centres undefined),?,-64.8,i,?,?
O=C(CN1CCOCC1)Nc1ccccc1Sc1ccc(Cl)cc1,i[11.3 µM],-59,i,i,i
S=C(c1ccc(-c2ccc(Cl)c(Cl)c2)o1)N1CCOCC1,i,?,i,i,i
COc1ccc(/C=C2\SC(N3CCCCC3)=NC2=O)cc1OC,i,i,i,i,i
Cc1cccc2nc(-c3ccccn3)c(Nc3ccc(F)cc3)n12,17.8µM,nt,i,nt,?
O=C(CSc1nc2c([nH]c3ccccc32)c(=O)n1-c1ccccc1)Nc1ccccc1C(F)(F)F,nt,nt,i,nt,i
CCOC(=O)c1scc(-c2ccc(C)cc2)c1S(=O)(=O)Nc1cc(Cl)ccc1OC,i,nt,i,i,i
CC(=O)OCC1=C(C(=O)O)N2C(=O)C(NC(=O)Cc3ccccc3)C2SC1 (centres undefined),nt,nt,i,nt,i
Cc1nc(C)n(CC(=O)NCC2Cc3cc(-c4ccsc4)cc(Cl)c3O2)n1 (centres undefined),nt,nt,nt,i,nt
O=C1NC[C@H](c2ccccc2)OC(=O)[C@H](Cc2ccc(F)cc2)C/C=C\C[C@H]1CC(=O)N(CCO)Cc1ccccc1,32µM,-60,i,?,?
CCC(Sc1nc2ccccc2c2nc(-c3ccccc3)nn12)C(=O)Nc1cccc(OC)c1 (centres undefined),i,nt,i,?,i
O=C(NCc1ccccn1)c1cc(-c2ccc(Cl)cc2)oc1C(F)(F)F,i,i,i,?,11µM
CCOc1ccccc1CNC(=O)c1ccc2c(c1)nc1n2CCCCC1,nt,nt,i,nt,i
O=c1[nH]c(N/N=C/c2ccccc2Br)nnc1-c1ccccc1,i,i,i,?,i
C=C(C)Cn1c(=O)c2c(nc3n2CCN3c2ccc(F)cc2)n(C)c1=O,nt,nt,i,nt,i
CCc1cccc(C)c1NC(=O)CSc1nnc(CC)n2c1cc1occc12,nt,nt,i,nt,7.9µM
O=C(COC(=O)c1cc(S(=O)(=O)N2CCOCC2)c(Cl)cc1Cl)NC1CC1,i,-96.7,i,i,i
COc1ccc2c(c1)c1c(c(=O)n(-c3ccccc3C)c(=O)n1CC(=O)Nc1c(C)cccc1C)n2C,i,nt,i,i,i
S=c1[nH]nc(-c2cccs2)n1/N=C/c1cn(-c2ccccc2)nc1-c1cccs1,i,nt,i,i,18µM
Brc1ccc[n+](CCc2ccccc2)c1,nt,nt,i,nt,i
O=C(Nc1cc(S(=O)(=O)Nc2ccc(Cl)cc2)ccc1N1CCCCC1)c1ccc(F)cc1,?,-66.2,i,?,?
SMILES,ATXN2 expr inh,IL1B secr inh,HepG2 viability,ATXN viability,TGFb SMAD3 inh
Cc1ccc(S(=O)(=O)n2c(CN3CCCC(C)C3)nc3ccccc32)cc1 (centres undefined),i,-51,i,i,?
O=c1cc(-c2ccc(Cl)cc2)oc(=O)[nH]1,nt,i,i,i,i
O=C(NCc1ccc(F)cc1)c1cnc(N2CCOCC2)c2ccccc12,nt,nt,i,nt,i
Cc1ccc(CSc2nnc(-c3cccc(S(=O)(=O)N4CCOCC4)c3)n2C2CCCC2)cc1,i,-55.2,i,i,?
Cc1ccc(C(=O)Nc2cccc(C(=O)O)c2)cc1S(=O)(=O)N1CCOCC1,?,i,i,i,i
CCOC(=O)c1ccc2c(c1)N(C(CC)C(=O)Nc1ccccc1OC)C(=O)c1ccccc1S2 (centres undefined),i,nt,i,i,i
O=C(Nc1nc(-c2ccccn2)cs1)c1cc(Cl)ccc1[N+](=O)[O-],7.5µM,i,i,i,11µM
Cc1ccc(C)c2c(C)ccnc12,nt,nt,i,nt,i
COc1cc(C2C(=O)N(C3CCCCCC3)CC(=O)N2Cc2ccccc2)ccc1OC(C)C (centres undefined),nt,nt,i,nt,i
O=C(Nc1nnc(C2CC2)s1)C1CCCCC1,nt,i,i,i,i
CC(Sc1nc2ccccc2s1)C(=O)N(C)Cc1ccccc1 (centres undefined),i,-67,i,nt,i
O=C(CCCN1C(=O)/C(=C/c2cccc(Br)c2)SC1=S)N1CCOCC1,i,i,i,i,i
CC(=O)c1cccc(NC(=O)CSc2ncc(C(=O)Nc3ccccc3)c(=O)n2C)c1,i,i,i,i,i
COc1ccc([C@H]2CC(=O)C=C(c3ccc(Cl)c(C(F)(F)F)c3)C2)cc1OC,?,-56.4,i,?,?
Cc1n[nH]c(C)c1C(=O)CC1(O)C(=O)N(CCc2ccccc2)c2ccc(Cl)cc21 (centres undefined),i,i,i,i,i
O=C(CCN1C(=O)/C(=C/c2ccccc2Cl)SC1=S)N1CCOCC1,i,-112,i,i,?
Cc1ccccc1OCC(=O)N/N=C/c1ccncc1,i,i,i,i,i
C=C1CCC[C@]2(C)C[C@H]3OC(=O)C(CN4CCOCC4)[C@H]3C[C@@H]12 (some centres undefined),nt,-74,i,?,?
CN1CCC(N(C)C(=O)c2cc(-c3ccc(F)cc3)nc3ccccc23)CC1,i,-68,i,i,i
CC1CCN(CC(O)Cn2c3ccccc3c3ccccc32)CC1 (centres undefined),i,-63,i,i,i
S=C(NCCN1CCOCC1)N/N=C/c1cccs1,nt,i,8.9µM,5µM,4.5µM
Cc1ccc(C(C)C)c(OCC(O)CNC2CCCC2)c1 (centres undefined),nt,-51.2,i,?,i
CCc1nn2c(=O)cc(COC(=O)c3ccc(NC(=O)c4cccs4)cc3)nc2s1,nt,nt,i,nt,i
CC(=O)c1cccc(NC(=O)c2ccc(OCc3c(C)noc3C)cc2)c1,nt,i,i,i,i
CC(C)(C)COc1ccc(-n2cc(C(=O)O)cn2)cc1C#N,i,nt,nt,nt,nt
SMILES,ATXN2 expr inh,IL1B secr inh,HepG2 viability,ATXN viability,TGFb SMAD3 inh
CCN(CC)CCNC(=O)c1cc2c(-c3ccc(Cl)cc3)nn(C)c2s1,28µM,-90,i,nt,11µM
NC(c1csc(Nc2cc(NCc3ccco3)ncn2)n1)c1ccccc1Cl (centres undefined),i,-79,i,?,?
CN(Cc1ccccc1)c1ccc(-c2nc(-c3ccco3)no2)cc1[N+](=O)[O-],i,nt,i,?,?
O=C(NCCN1CCCC1)c1ccc2c(c1)N(Cc1ccc(F)cc1)C(=O)c1ccccc1S2=O (centres undefined),i,i,i,i,i
Fc1ccc(Nc2ccnc(Nc3ccc(F)cc3)n2)cc1,i,-94,i,i,i
COC(=O)C1=C(C)N(Cc2ccccc2)C(=NCc2ccccc2)N[C@H]1c1cccc(F)c1,?,i,i,nt,?
N=c1n(CCN2CCCCC2)c2ccccc2n1CC(O)c1ccc(Cl)c(Cl)c1 (centres undefined),25µM,-68,11µM,?,?
COc1ccccc1Cc1nc2ccccc2nc1SCC(=O)N1CCN(c2ccccc2)CC1,nt,nt,i,nt,i
